Assay results from PubChem BioAssay AID743449 (Broad Institute, 2014).
In all, about 9,900 compounds went through this assay and about 90 (0.9%) were called active. Roughly 2% stayed inconclusive and do not appear here. This is one part of a sample in which actives are shown more often than they occur. Unmarked numbers belong to inactive results.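 Rule for the calls: active = mean normalized replicate activity at least 50 and at least half of replicates each reaching 50; inconclusive = only one of the two criteria met; inactive = neither criterion met.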

Test: reduction of CTGF mRNA in DLD1 cells – DLD1 colon cancer cells, RT-qPCR, single point, primary screen (AID 743449);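 note: 0% = neutral control wells and 100% = dasatinib control wells; higher means stronger suppression of CTGF expression like dasatinib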
Conditions: 24 h, at 12.5 µM, hits give high values
For `C[C@@H]1CN([C@@H](C)CO)C(=O)c2cc(NC(=O)Cc3ccccc3)ccc2O[C@@H](C)CCCCO[C@H]1CN(C)Cc1ccncc1`, the inhibition was 2.97%.
`O=C(C[C@H]1CC[C@H]2[C@@H](COC[C@@H](O)CN2C(=O)Nc2ccccc2)O1)NCc1ccccc1F` gave an inhibition of 8.8%.
For `COCC#Cc1ccc([C@H]2[C@@H](CO)N3CCCCN(Cc4cccnc4)C[C@H]23)cc1`, the inhibition was -7.41%.
For `CO[C@H](CN(C)S(=O)(=O)c1ccc(C)cc1)[C@@H](C)CN([C@H](C)CO)S(=O)(=O)c1cccc(Cl)c1`, the inhibition was 32.6%.
With `COc1ccccc1NC(=O)N1CCCCN2[C@H](CO)[C@H](c3ccc(-c4cccc(C#N)c4)cc3)[C@@H]2C1` the inhibition was 52.5% (active).
With `Cc1ccc(S(=O)(=O)N2CC[C@@H]3[C@H]2c2cc(-c4cccc(C(=O)N(C)C)c4)ccc2N[C@@H]3CO)cc1` the inhibition was 68.4% (active).
In the case of `COCC(=O)N1CC(=O)N2[C@H](CO)[C@H](c3ccc(C#CC4CC4)cc3)[C@H]2C1`, the inhibition is reported as 25.9%.
With `COc1ccc(-c2ccc([C@H]3[C@H](CO)N4C(=O)CN(C(=O)C5CC5)C[C@@H]34)cc2)cc1` the inhibition was 4.63%.
`COc1ccc(NC(=O)N(C)C[C@H]2Oc3c(NC(=O)CCCCCC(=O)Nc4ccccc4N)cccc3C(=O)N([C@@H](C)CO)C[C@@H]2C)cc1` gave an inhibition of 30.8%.
Molecule `C[C@H]1CN([C@@H](C)CO)C(=O)c2cccc(NC(=O)c3ccc(-c4nccs4)cc3)c2O[C@H]1CN(C)C(=O)Nc1ccc(C(F)(F)F)cc1` has an inhibition of 11.6%.
Work on `C[C@H](O)C#Cc1ccc([C@@H]2[C@H]3CN(C(=O)c4ccc5c(c4)OCO5)CCCCN3[C@H]2CO)cc1` yielded an inhibition of -48.5%.
With `N#Cc1cccc(-c2ccc3c(c2)[C@H]2[C@H](CCN2S(=O)(=O)c2ccc(F)cc2)[C@H](CO)N3)c1` the inhibition was 20.1%.
`COCC(=O)N1[C@H](CO)[C@H](c2ccc(C#Cc3ccccc3F)cc2)[C@@H]1C#N` showed an inhibition of 5.53%.
With `C[C@@H]1CN([C@H](C)CO)C(=O)c2cccc(NC(=O)c3nc4ccccc4s3)c2O[C@H]1CN(C)C(=O)Nc1ccc2c(c1)OCO2` the inhibition was 73% (active).
Molecule `CC(C)c1cccc(NC(=O)C[C@H]2CC[C@H]3[C@@H](COc4ccc(NC(=O)NCc5ccccc5)cc4C(=O)N3C)O2)c1` has an inhibition of 22.2%.
Molecule `CCCN1C[C@@H](C)[C@H](OC)CN(C)C(=O)c2cc(NS(=O)(=O)c3ccccc3)ccc2OC[C@@H]1C` has an inhibition of -22.6%.
In the case of `CN1C(=O)c2cc(NC(=O)Cc3cccs3)ccc2OC[C@H]2O[C@H](CC(=O)NCCc3ccncc3)CC[C@@H]21`, the inhibition is reported as -70.9%.
Molecule `OC[C@@H]1[C@H](c2ccc(C#Cc3ccccc3F)cc2)[C@@H]2CN(CC3CCOCC3)CCCCN12` has an inhibition of -33.6%.
In the case of `CO[C@H]1CN(C)C(=O)c2cc(NC(=O)Nc3ccccc3F)ccc2OC[C@H](C)N(CCC(F)(F)F)C[C@@H]1C`, the inhibition is reported as 65.1% (active).
In the case of `CO[C@@H](CN(C)S(=O)(=O)c1ccc(C)cc1)[C@@H](C)CN([C@@H](C)CO)S(=O)(=O)c1cccc(Cl)c1`, the inhibition is reported as 38.7%.
`CCCN1C[C@H](C)[C@@H](OC)CN(C)C(=O)c2cc(NS(=O)(=O)c3ccccc3)ccc2OC[C@H]1C` gave an inhibition of 2.69%.
In the case of `Cc1ccc(S(=O)(=O)Nc2ccc3c(c2)CC(=O)N([C@H](C)CO)C[C@@H](C)[C@H](CN(C)S(=O)(=O)c2ccccc2)O3)cc1`, the inhibition is reported as -17.2%.
`COc1ccc2c3c(n(C)c2c1)[C@@H](CO)N(C(C)=O)CC31CN(S(=O)(=O)c2ccccc2)C1` gave an inhibition of 1.07%.
With `N#Cc1cccc(-c2ccc3c(c2)[C@@H]2[C@@H](CCN2S(=O)(=O)c2ccc(F)cc2)[C@@H](CO)N3)c1` the inhibition was 22.5%.
In the case of `COc1ccccc1S(=O)(=O)N1CC[C@@H]2[C@H]1c1cc(-c3cccc(C#N)c3)ccc1N(C)[C@H]2CO`, the inhibition is reported as 62.1% (active).
With `C[C@H](CO)N1C[C@H](C)[C@H](CN(C)Cc2ccc(Oc3ccccc3)cc2)OCc2ccccc2-c2ccccc2C1=O` the inhibition was 59% (active).
With `Cc1noc(C)c1S(=O)(=O)N(C)C[C@H]1OCCCC[C@H](C)Oc2ccc(NC(=O)CCC(F)(F)F)cc2C(=O)N([C@@H](C)CO)C[C@@H]1C` the inhibition was 8.01%.
In the case of `COc1ccc(S(=O)(=O)N(C)C[C@@H]2Oc3c(NC(=O)c4nc5ccccc5s4)cccc3C(=O)N([C@H](C)CO)C[C@H]2C)cc1`, the inhibition is reported as 9.74%.
In the case of `COc1ccc2c3c(n(C)c2c1)[C@@H](CO)N(Cc1ccncc1)CC31CN(C(=O)Nc2cccc(F)c2)C1`, the inhibition is reported as 52.9% (active).
For `CS(=O)(=O)N1CC(=O)N2[C@H](C1)[C@@H](c1ccc(C#Cc3ccc(F)cc3)cc1)[C@@H]2CO`, the inhibition was 63.2% (active).
`CC(C)(C)[S@@](=O)N1Cc2cc(C(=O)NCCN3CCCC3)nc(-c3cccc(-c4ccc(C#N)cc4)c3)c2[C@H]1CCO` showed an inhibition of -8.4%.
Work on `CC(=O)N1CCCCN2[C@H](CO)[C@H](c3ccc(-c4ccccc4)cc3)[C@H]2C1` yielded an inhibition of 9.46%.
`CN1C(=O)c2cc(NC(=O)c3cccc(F)c3)ccc2OC[C@@H]2O[C@@H](CC(=O)NCc3ccccc3Cl)CC[C@@H]21` showed an inhibition of 36%.
Work on `CO[C@H](CN(C)Cc1ccc2c(c1)OCO2)[C@@H](C)CN(C(=O)Nc1ccc(F)cc1)[C@H](C)CO` yielded an inhibition of -17.7%.
`CCN1[C@@H]2c3ccc(C4=CCCC4)c(=O)n3C[C@@H]2[C@@H](CO)[C@@H]1C(=O)NC1Cc2ccccc2C1` showed an inhibition of -18.3%.
For `C[C@H]1CC=CC[C@H](c2ccc(F)cc2)NC(=O)[C@H](Cc2ccccc2)N(C)C(=O)c2ccccc2O1` (mixture of isomers), the inhibition was -3.91%.
For `C[C@@H]1CC=CC[C@@H](c2cccc(Cl)c2)NC(=O)[C@@H](Cc2ccccc2)N(C)C(=O)c2ccccc2O1` (mixture of isomers), the inhibition was 67.5% (active).
`COc1ccc(C(=O)N2C[C@H]3[C@@H](c4ccccc42)[C@@H](CO)N3Cc2ccccc2Cl)cc1` gave an inhibition of -11.9%.
In the case of `C[C@@H]1CN([C@H](C)CO)C(=O)Cc2cc(NS(=O)(=O)c3cccs3)ccc2O[C@@H]1CN(C)CC1CCCCC1`, the inhibition is reported as 1.75%.
`O=C(C1CCOCC1)N1CC2(C1)[C@H](c1ccccc1)[C@@H](CO)N2C(=O)CC1CC1` gave an inhibition of -35.8%.
In the case of `C[C@@H]1CN([C@H](C)CO)C(=O)CCCn2nncc2CO[C@H]1CN(C)Cc1ccc(C(=O)Nc2ccccc2N)cc1`, the inhibition is reported as -132%.
`C[C@H](CO)N1C[C@H](C)[C@H](CN(C)C(=O)c2cc(-c3ccccc3)on2)OCc2cnnn2CCCC1=O` showed an inhibition of 29.3%.
`NCC[C@@H]1CC[C@@H](NC(=O)NC2CCCCC2)[C@@H](CO)O1` showed an inhibition of 5.69%.
Work on `COCC#Cc1ccc([C@@H]2[C@@H](CO)N3CCCCN(C(=O)NC4CCCC4)C[C@@H]23)cc1` yielded an inhibition of -25.3%.
